The campaign covered roughly 320,000 compounds. About 9,100 (2.8%) were called active. Another 3% or so got no clear call; they are omitted. The call rests on the fitted dose curve; in most records, active means well fitted activation curve with a large enough effect; inconclusive means small, poorly fitted or top-dose-only effect; inactive means no such curve, though single readings can be large or run the other way. What follows is part of a selection rich in actives, with near analogues and random picks from the rest. Where a call stands in place of a potency, no number is given.
Assay: qHTS Assay for Rab9 Promoter Activators; further: nearly all actives have a fitted effect of over 60% in size
Conditions: Huh7 Rab9 promoter-luciferase reporter, luminescence, 24 h; series mostly up to 9.22 µM
Source text: NIH Chemical Genomics Center [NCGC] NIH Molecular Libraries Probe Production centers Network [MLPCN] MLPCN Grant: MH089537-01 Assay Submitter (PI): Yiannis A. Ioannou NCGC Assay Overview: Niemann Pick Type C (NPC) is a rare neurodegenerative lipidosis that is characterized by lipid storage in the endosomal/lysosomal system. Treatment modalities for this devastating disease are currently non-existent due to the severe obstacles associated with accessing the central nervous system with proteins or genes (Ioannou, 2000). We have developed a new paradigm, termed "Orphan Receptor Bypass Therapy" (ORByT), to address these disorders. This paradigm posits the existence of endogenous "suppressor" proteins whose expression can dramatically improve LSD pathogenesis. The goal is the identification/discovery of small chemical compounds that can modulate the expression of these proteins and provide a new treatment modality for these devastating disorders. One such protein whose overexpression reverses aspects of the NPC phenotype is Rab9. We have developed and optimized a cell based luciferase reporter assay in 1536 well format for the identification of up-regulators of the Rab9 promoter.
The Rab9 promoter is cloned in front of the luciferase reporter gene, therefore […] promoter activation results in luciferase expression. Frozen stock of the Rab9 promoter transfected Huh7 cells were obtained from the laboratory of Dr. Yiannis Ioannou (The Mount Sinai School of Medicine, New York, NY). Cells were propagated and maintained at NCGC in medium containing RPMI-1640 supplemented with 10% FBS, 2mM L-glutamine, and 50ug/ml penicillin/streptomycin. Cells were harvested in and plated for assays in OP-MEM I reduced-serum medium supplemented with 10% FBS. The Amplite luciferase reporter gene assay kit was purchased from ABD Bioquest and prepared/stored according to manufacturers recommendations. qHTS Assay Setup: 1.Dispensed 5ul of Huh7 cells stably expressing Rab9-luciferase at a density of 1500 cells per well 1536-well plates. 2.Incubate cells at 37C, 5% CO2, and 95% humidity for 2 hours. 3.Transferred 23nl per well of compound in DMSO solution. 4.Incubated at 37C, 5% CO2, and 95% humidity for 24 hours. 5.Dispensed 3ul per well of Amplite reagent(ABD Bioquest) per well. 6.Incubate at ambient for 10 minutes. 7.Read using the luminescence protocol on the ViewLux plate reader (Perkin Elmer).
In the case of CCOc1ccc(C(=O)CCC(=O)Nc2ccncc2)cc1, the Potency was “inactive”.
With CCN(CC(=O)Nc1ccc(C)c(S(=O)(=O)N(C)C)c1)Cc1ccccc1 the Potency was “inactive”.
For CCCc1nc2ccccc2c(=O)n1NC(=O)c1c(O)c2ccccc2[nH]c1=O, the Potency was “inactive”.
With CCOC(=O)[C@H]1[C@H]2COc3ccc(C)cc3[C@@H]2N2C(=O)CN(Cc3ccc(F)cc3)C(=O)[C@@]12C the Potency was “inactive”.
In the case of COc1ccc(C(=O)NCC2CCCCC2)cc1S(=O)(=O)N1CCCC1, the Potency was “inactive”.
With CN1CCN(c2ccc(NC(=O)c3ccccc3)cc2)CC1 the Potency was 1.58 µM (active).
For C/C=C\C=C\C(=O)N1CC2(CC(c3cccc(NC(=O)/C(C)=C\C)c3)=NO2)C[C@H]1C(N)=O (some centres not stated), the Potency was “inactive”.
For COc1ccc(-c2nc(SCC(=O)N3CCCC3)n[nH]2)cc1, the Potency was “inactive”.
In the case of C1=C(CCNc2ncnc3c2cnn3-c2ccccc2)CCCC1, the Potency was 2.82 µM (active).
For CC(=O)c1ccc(NC(=O)c2ccc3c(Cl)c4c(nc3c2)CCCC4)cc1, the Potency was “inactive”.
For FC(F)(F)Oc1ccc(-c2cn3cccnc3n2)cc1, the Potency was 2.51 µM (active).
With Cc1cc(C(C)(C)C)n2nc(C)c(-c3ccccc3)c2n1 the Potency was “inactive”.
For Cc1ccc2nc(-c3ccc(NC(=O)c4cccnc4)cc3)oc2c1, the Potency was 0.199 µM (active).
In the case of O=C1C=C(c2cccc(Cl)c2)C[C@@H](c2ccc(F)cc2)C1, the Potency was “inactive”.
For CC(C)n1ncc2c(C(=O)Nc3ccc(CC#N)cc3)cc(C3CC3)nc21, the Potency was “inactive”.
For O=C(NCc1cccc(Cl)c1)C1=CC=CN2CCS(=O)(=O)N=C12, the Potency was “inactive”.
With Cc1ccc(OCC(=O)Nc2nnc(-c3ccco3)s2)cc1 the Potency was “inactive”.
In the case of COc1ccc(-n2ncc3c(N4CCCc5ccccc54)ncnc32)cc1, the Potency was 0.794 µM (active).
In the case of O=C(CCc1ccccc1)Nc1cccc(-c2nnc(-c3ccco3)o2)c1, the Potency was “inactive”.
With Cc1ccc(S(=O)(=O)N(C)C)cc1NC(=O)C(C)OC(=O)c1ccc2ccccc2n1 (configuration not stated) the Potency was “inactive”.
With CC1CCCC(NC(=O)c2cc(-c3ccncc3)nc3ccccc23)C1C (configuration not stated) the Potency was “inactive”.
In the case of CCCCSc1nnc(-c2ccc(NC(=O)CC)cc2)n1C, the Potency was “inactive”.
In the case of Cc1ccc(S(=O)(=O)N2CCN(C(=O)COC(=O)c3c(C)noc3C)CC2)c(C)c1, the Potency was “inactive”.
With CC(C)c1cc(C(N)=O)c(NC(=O)c2cccc(COc3ccc(Br)cc3)c2)s1 the Potency was 1.26 µM (active).
With COC(=O)c1ccc(NC(=O)CSc2nncn2-c2cccnc2)cc1 the Potency was “inactive”.
In the case of O=C(Cn1nnc(-c2ccccc2)n1)NC(=O)NC1CCCC1, the Potency was “inactive”.
In the case of CC(C)(CNC(=O)Cc1ccc(Cl)cc1Cl)N1CCOCC1, the Potency was “inactive”.
For CCC(=O)c1ccc(OCC(=O)N(CC)CC2COc3ccccc3O2)cc1 (configuration not stated), the Potency was “inactive”.
For CC1CCCC(C)N1/N=C/c1ccccc1OC(F)F (configuration not stated), the Potency was “inactive”.
In the case of c1ccc(Nc2nc(-c3ccncc3)cs2)nc1, the Potency was 1.58 µM (active).
In the case of COc1ccc(C(=O)NCCSc2ccccc2C)cc1, the Potency was 0.794 µM (active).
With O=C(Nc1ccccc1N1CCOCC1)c1csc2c1CCCC2 the Potency was “inactive”.
In the case of Cc1ccc(C(=O)Oc2coc(CSc3nnc(NC(=O)c4cccs4)s3)cc2=O)cc1C, the Potency was “inactive”.
In the case of COC(=O)c1c(NC(C)=O)sc(C(=O)Nc2ccccc2OC)c1C, the Potency was “inactive”.
With Cc1cc(C(=O)COC(=O)CNC(=O)c2ccc(F)cc2)c(C)n1Cc1ccco1 the Potency was 3.16 µM (active).
For CCc1cc(C(=O)Nc2nnc(C3CC3)s2)sc1C, the Potency was “inactive”.
In the case of O=C(CCSc1ccccc1)N1CCN(c2ccccc2F)CC1, the Potency was 3.55 µM (active).
In the case of CCOc1ccc(S(=O)(=O)N2CCC(C(=O)NCC(=O)Nc3cccc(Cl)c3C)CC2)cc1, the Potency was “inactive”.
With c1ccc(-n2ncc3c2ncn2c(C4CCCCC4)nnc32)cc1 the Potency was 3.98 µM (active).
For CCOC(=O)c1ccccc1NC(=O)COC(=O)C(Cc1c[nH]c2ccccc12)NC(C)=O (configuration not stated), the Potency was “inactive”.
For S=C(NNC(=S)NC1CC2C=CC1C2)NC1CC2C=CC1C2 (configuration not stated), the Potency was “inactive”.
With Cc1cc(C(=O)CSc2nc(N)cc(=O)[nH]2)c(C)n1-c1cccc(F)c1 the Potency was “inactive”.
In the case of O=S(=O)(NC1CCCCC1)c1ccc(F)c2ccccc12, the Potency was “inactive”.
For O=C(Nc1ccc(Sc2ccc(Br)cc2)cc1)c1ccco1, the Potency was “inactive”.
For CC(=O)c1sc(NC(=O)CCN2C(=O)C3CC=CCC3C2=O)nc1-c1ccccc1 (configuration not stated), the Potency was “inactive”.
For CCOc1ccc(NC(=O)CN(C)C(=O)CSc2ccccc2)cc1OCC, the Potency was “inactive”.
For Cc1cc(-c2n[nH]c(=S)n2/N=C/C(Br)=C/c2ccccc2)n[nH]1, the Potency was “inactive”.
For CCOC(=O)c1ccc(NC(=O)c2cccnc2)cc1, the Potency was “inactive”.
With Fc1cccc(Cl)c1CSc1ccc(-c2ccco2)nn1 the Potency was 2.51 µM (active).
With CC(C)Cc1nnc(NC(=O)CCNC(=O)c2ccccc2Cl)s1 the Potency was “inactive”.
For C=CCN1C(=O)C(Cc2cccc(Cl)c2)S/C1=N/N=C/c1ccco1 (configuration not stated), the Potency was “inactive”.
With O=C(Nc1ccccc1)c1ccc(NC(=O)c2cccs2)cc1 the Potency was “inactive”.
For Cc1ccc(NC(=O)CCC(=O)N2CCC(c3ccccc3)=N2)cc1S(=O)(=O)N1CCCCC1, the Potency was “inactive”.
For CCCC(=O)N1CCN(c2nnc(-c3ccc(C)cc3)c3ccccc23)CC1, the Potency was “inactive”.
In the case of CC(=O)c1ccc(N2CCN(CC(O)c3ccccc3)CC2)cc1 (configuration not stated), the Potency was “inactive”.
In the case of CCCn1nc(C(=O)OCc2nc(N)nc(Nc3ccccc3C)n2)c2ccccc2c1=O, the Potency was “inactive”.
For CSCCC(NC(=O)COc1ccccc1)C(=O)N(C)CC(=O)Nc1ccc(C)cc1 (configuration not stated), the Potency was “inactive”.
For CCOc1ccc(NC(=S)N2CCC(NC(=O)c3ccccc3)CC2)cc1, the Potency was “inactive”.
In the case of CCN(CC(=O)Nc1ccc(OC)cc1)C(=O)CSCc1ccc(C)cc1, the Potency was “inactive”.
With CCN(C(=O)COC(=O)CCOc1cccc(C)c1)c1c(N)n(Cc2ccccc2)c(=O)[nH]c1=O the Potency was “inactive”.
For Nc1nc(SCC(=O)Nc2ccc(Cl)c([N+](=O)[O-])c2)n[nH]1, the Potency was “inactive”.
For O=C(CCNC(=O)c1ccc([N+](=O)[O-])cc1)NC1CCCCC1, the Potency was “inactive”.
For Cc1ccc(NC(=O)CCNC(=O)c2ccc([N+](=O)[O-])cc2)cc1S(=O)(=O)N1CCOCC1, the Potency was “inactive”.
For COc1ccc(C(=O)CSc2nc(C)cc(C)n2)cc1[N+](=O)[O-], the Potency was “inactive”.
With CCn1nnnc1SCC(=O)c1ccc(C)cc1C the Potency was 3.55 µM (active).
In the case of O=C(c1cc(-c2cccc(O)c2)on1)N1CCc2ccccc2C1, the Potency was “inactive”.
For CC(C)(C)C(=O)CSc1ccc(S(=O)(=O)N2CCCC2)cn1, the Potency was “inactive”.
With O=C(/C=C/c1cnc2ccccc2n1)NC1CCCCCC1 the Potency was 3.16 µM (active).
For Cc1nonc1NC(=O)CSc1nc2ccccc2cc1C#N, the Potency was “inactive”.
For O=C(c1ccncc1)N1CCN(c2ccc3ccccc3n2)CC1, the Potency was “inactive”.
With CCOc1ccc(/C(O)=C2\C(=O)C(=O)N(c3ccc(OC)cc3)C2c2ccccc2[N+](=O)[O-])cc1 (configuration not stated) the Potency was 0.398 µM (active).
For O=C(O)c1cccc(N=NN2CCCCCC2)c1, the Potency was 0.282 µM (active).
With Cc1[nH]c2ccccc2c1C(=O)C(C)Sc1nnc(C2CC2)o1 (configuration not stated) the Potency was “inactive”.
With O=C(CSc1ccc(-c2ccco2)nn1)Nc1cccc(F)c1 the Potency was “inactive”.
In the case of CCCNC(=O)c1c(Cl)cnn1-c1ccc(C)cc1, the Potency was 2.51 µM (active).
In the case of CCOC(=O)c1sc(NC(=O)COc2ncnc3ccccc23)c(C(=O)OCC)c1C, the Potency was “inactive”.
In the case of Cc1nn2c(=O)cc(COC(=O)c3ccc(NC(=O)C(C)(C)C)cc3)nc2s1, the Potency was “inactive”.
For O=C(NCc1cccnc1)c1cccc(-c2cc3ccccc3oc2=O)c1, the activation, negative = inhibition was -2.68% [at 1.84 µM] (inactive).
For O=C(CN(CC1CCCO1)C(=O)CNS(=O)(=O)c1ccc(F)cc1)NCc1ccco1 (configuration not stated), the Potency was “inactive”.
For Cc1ccccc1NC(=O)Cc1nc(COC(=O)c2cccnc2Cl)cs1, the Potency was “inactive”.
In the case of COCCn1c(C)cc(C(=O)COC(=O)CNC(=O)c2ccco2)c1C, the Potency was “inactive”.
With CCOC(=O)c1sc(NC(=O)C2CSC3(C)CCC(=O)N23)nc1C (configuration not stated) the Potency was “inactive”.
For O=C(CCNC(=O)c1ccc(Br)cc1)NCC(c1ccco1)N1CCCCC1 (configuration not stated), the Potency was “inactive”.
For O=C(Nc1cccc(NC(=O)c2cccc(F)c2)c1)c1ccccc1, the Potency was “inactive”.
In the case of CCn1c(SCC(=O)Nc2nc3ccc(OC)cc3s2)nnc1-c1ccoc1C, the Potency was “inactive”.
With Cc1cc(NC(=O)CN2C(=O)NC(CCc3ccccc3)C2=O)no1 (configuration not stated) the Potency was “inactive”.
For CCOc1ccc(N/C=C/C(=O)c2ccccc2)cc1, the Potency was 0.316 µM (active).
For COc1ccc2c(C)cc(SCC(=O)NCC3CCCO3)nc2c1 (configuration not stated), the Potency was “inactive”.
With COc1ccc(-c2sc3ccc(OC)cc3c2C#Cc2ccccn2)cc1 the Potency was “inactive”.
For CN(c1ccccc1)S(=O)(=O)c1ccc(Cl)c(C(=O)NCCc2c[nH]c3ccccc23)c1, the Potency was “inactive”.
With Cc1cc(C)n2nc(C(=O)OCC(=O)N(C)CC(=O)Nc3ccc(F)cc3)nc2n1 the Potency was “inactive”.
For CC(C)C(=O)Nc1c(O)c2ccccc2[nH]c1=O, the Potency was “inactive”.
For Cc1cccc(C(=O)c2cccc(C)c2)c1, the Potency was “inactive”.
For CCCc1nc2ccccc2c(=O)n1/N=C/c1ccc(O)c(O)c1, the Potency was “inactive”.
With O=C(OCc1ccc(Br)cc1)c1cccc(-c2nnc(-c3ccccc3)o2)c1 the Potency was 3.55 µM (active).
For O=C(CC1SC(N2CCCC2)=NC1=O)Nc1ccc(C(=O)NCCc2ccc(F)cc2)cc1 (configuration not stated), the Potency was “inactive”.
For Cc1cc(O)cc(O)c1C(=O)Cc1cnn(-c2ccccc2)c1, the Potency was “inactive”.
With CCCn1c(N)c(N(CCOC)C(=O)C2CCCC2)c(=O)[nH]c1=O the Potency was “inactive”.
With COc1ccc(C(=O)NCCNc2ccc([N+](=O)[O-])cn2)cc1 the Potency was “inactive”.
In the case of Cc1noc(NS(=O)(=O)c2ccc(N/C=C/C(=O)c3ccccc3)cc2)c1C, the Potency was “inactive”.
For Cc1cccc(-n2ncc3c(N4CCc5ccccc54)ncnc32)c1, the Potency was 2 µM (active).
In the case of COc1ccccc1-c1sc2ccccc2c1-c1ccc(Br)nc1, the Potency was “inactive”.
With O=C(NCC(=O)N1CCCCCCC1)c1ccccc1Cl the Potency was “inactive”.
In the case of Cc1ccccc1OCCC(=O)OCC(=O)NCCc1ccc(S(N)(=O)=O)cc1, the Potency was “inactive”.
With Nc1ccc(-c2nnc(-c3ccc(-c4ccccc4)cc3)o2)cc1 the Potency was 2.51 µM (active).
With CC(=O)c1sc(N)nc1C the Potency was “inactive”.
For Cc1ccc(NC(=O)Cc2nc(COC(=O)C(C)NS(=O)(=O)c3ccc(C)cc3)cs2)cc1 (configuration not stated), the Potency was “inactive”.
Potency means the concentration at half of the fitted maximal effect.
